Reference: PubChem BioAssay (EPA / NIEHS)
Several values for one entry are separate records, joined by “and”; a condition that tells them apart may be missing. Identical values can stand only once. Inconclusive results are not listed. Activity calls are given as the source filed them. How the source made its calls, unless noted: active means hit-call score of the fitted dose curve at least 0.9, where 1 is the maximum; inconclusive means response in the unintended direction; inactive means score below 0.9.

How the values were obtained:
[1] = target: Estrogen receptor beta (Homo sapiens) (UniProt Q92731); assay: OT_ER_ERbERb_1440: Odyssey Thera (OT) 24-hour HEK293T Protein-Complementation Assay for Estrogen Receptor-beta/-beta Homodimer (AID 2283380);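 further: fluorescence gain from ER beta LBD homodimer complementation read by laser scanning cytometry; scored as signal increase over DMSO baseline for both agonists and antagonists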
Estrogen receptor beta (Homo sapiens), sequence (Q92731 whole entry, looked up, the tested form may be a part): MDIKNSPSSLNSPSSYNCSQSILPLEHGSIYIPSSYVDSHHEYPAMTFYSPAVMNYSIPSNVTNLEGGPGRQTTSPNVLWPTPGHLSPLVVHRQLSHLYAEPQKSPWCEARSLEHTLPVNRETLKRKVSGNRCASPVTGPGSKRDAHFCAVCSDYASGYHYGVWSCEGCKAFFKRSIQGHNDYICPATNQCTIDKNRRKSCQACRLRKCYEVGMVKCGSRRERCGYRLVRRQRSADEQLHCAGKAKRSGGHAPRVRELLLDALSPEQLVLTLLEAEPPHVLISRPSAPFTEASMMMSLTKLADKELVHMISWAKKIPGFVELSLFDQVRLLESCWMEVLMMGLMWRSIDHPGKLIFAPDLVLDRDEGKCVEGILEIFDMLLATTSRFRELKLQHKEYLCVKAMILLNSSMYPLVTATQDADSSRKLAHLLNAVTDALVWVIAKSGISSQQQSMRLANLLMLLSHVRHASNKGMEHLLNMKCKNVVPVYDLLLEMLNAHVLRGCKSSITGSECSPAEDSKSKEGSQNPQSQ
In short: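 Fluorescence increase, nuclear for agonists or whole-cell for antagonists, relative to DMSO vehicle, quantified by laser scanning cytometer after fixation and Draq5 staining. Readout from 24 h treatment of HEK293T cells carrying complementation-paired ER beta LBD (aa 310-547).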

[2] = target: Retinoic acid receptor RXR-alpha (Homo sapiens) (UniProt P19793); assay: OT_NURR1_NURR1RXRa_0480: Odyssey Thera (OT) 8-hour HEK293T Protein Complementation Assay for Nurr1/retinoid X receptor (RXR) (AID 2283385)
Retinoic acid receptor RXR-alpha (Homo sapiens), sequence (P19793 whole entry, looked up, the tested form may be a part): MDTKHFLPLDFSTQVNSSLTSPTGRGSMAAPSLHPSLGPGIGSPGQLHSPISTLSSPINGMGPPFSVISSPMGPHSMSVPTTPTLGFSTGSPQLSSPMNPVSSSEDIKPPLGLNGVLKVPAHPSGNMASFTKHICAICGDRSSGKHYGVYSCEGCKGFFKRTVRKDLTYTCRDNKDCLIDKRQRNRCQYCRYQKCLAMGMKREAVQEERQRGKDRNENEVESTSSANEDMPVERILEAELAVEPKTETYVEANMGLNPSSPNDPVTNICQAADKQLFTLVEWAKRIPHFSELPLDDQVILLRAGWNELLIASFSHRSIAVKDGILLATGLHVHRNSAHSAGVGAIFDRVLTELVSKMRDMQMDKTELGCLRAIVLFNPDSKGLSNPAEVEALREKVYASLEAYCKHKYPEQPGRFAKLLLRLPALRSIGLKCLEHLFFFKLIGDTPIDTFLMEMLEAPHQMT
In short: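 Interaction of Nurr1 with RXRα read as reconstituted reporter fluorescence in a HEK293T fragment-complementation system, 8 h post-treatment; increase over DMSO baseline analysed.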

[3] = target: Retinoic acid receptor RXR-alpha (Homo sapiens) (UniProt P19793); assay: OT_NURR1_NURR1RXRa_1440: Odyssey Thera (OT) 24-hour HEK293T Protein Complementation Assay for Nurr1/retinoid X receptor (RXR) (AID 2283386)
In short: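 Gain in fluorescence, fitted relative to DMSO, reflects Nurr1–RXRα association in HEK293T cells after 24 h dosing. Bait and prey are each linked to a reporter-protein fragment that reassembles on interaction.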

[4] = target: Peroxisome proliferator-activated receptor gamma (Homo sapiens) (UniProt P37231); assay: OT_PPARg_PPARgSRC1_0480: Odyssey Thera (OT) 8-hour Protein-Complementation Assay for Peroxisome Proliferator-activated Receptor Gamma / SRC-1 Co-activator (AID 2283387);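 further: nuclear to cytoplasmic split Venus YFP fluorescence ratio reporting PPARg SRC-1 interaction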
Peroxisome proliferator-activated receptor gamma (Homo sapiens), sequence (P37231 whole entry, looked up, the tested form may be a part): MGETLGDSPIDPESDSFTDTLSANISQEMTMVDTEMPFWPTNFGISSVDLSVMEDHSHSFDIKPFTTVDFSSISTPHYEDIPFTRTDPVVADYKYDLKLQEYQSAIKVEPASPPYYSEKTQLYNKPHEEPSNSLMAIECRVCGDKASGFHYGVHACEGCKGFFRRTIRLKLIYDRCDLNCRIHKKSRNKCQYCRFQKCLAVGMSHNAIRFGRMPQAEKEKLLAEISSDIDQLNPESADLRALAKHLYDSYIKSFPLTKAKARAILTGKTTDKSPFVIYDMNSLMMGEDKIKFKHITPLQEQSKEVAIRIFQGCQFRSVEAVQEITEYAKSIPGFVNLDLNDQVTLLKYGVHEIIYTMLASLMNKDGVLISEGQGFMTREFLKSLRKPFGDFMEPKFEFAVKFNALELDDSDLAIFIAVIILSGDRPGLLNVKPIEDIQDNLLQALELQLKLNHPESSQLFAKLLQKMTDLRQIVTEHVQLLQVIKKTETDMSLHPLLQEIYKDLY
In short: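 Read-out: 488 nm N/C fluorescence ratio from complemented Venus YFP fragments, ≥350 cells per image, gain-of-signal fitted against DMSO baseline. Fusions of PPARg/SRC-1 with IFP1/IFP2 expressed transiently in HEK293T; compounds applied 8 h.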

[5] = target: Estrogen receptor (Homo sapiens) (UniProt P03372); assay: OT_ERa_GFPERaERE_0480: Odyssey Thera (OT) 8-hour HeLa Transcription Induction Assay for Estrogen Receptor (AID 2283381; active means hit-call score of the fitted dose curve at least 0.9, where 1 is the maximum; inactive means score below 0.9)
Estrogen receptor (Homo sapiens), sequence (P03372 whole entry, looked up): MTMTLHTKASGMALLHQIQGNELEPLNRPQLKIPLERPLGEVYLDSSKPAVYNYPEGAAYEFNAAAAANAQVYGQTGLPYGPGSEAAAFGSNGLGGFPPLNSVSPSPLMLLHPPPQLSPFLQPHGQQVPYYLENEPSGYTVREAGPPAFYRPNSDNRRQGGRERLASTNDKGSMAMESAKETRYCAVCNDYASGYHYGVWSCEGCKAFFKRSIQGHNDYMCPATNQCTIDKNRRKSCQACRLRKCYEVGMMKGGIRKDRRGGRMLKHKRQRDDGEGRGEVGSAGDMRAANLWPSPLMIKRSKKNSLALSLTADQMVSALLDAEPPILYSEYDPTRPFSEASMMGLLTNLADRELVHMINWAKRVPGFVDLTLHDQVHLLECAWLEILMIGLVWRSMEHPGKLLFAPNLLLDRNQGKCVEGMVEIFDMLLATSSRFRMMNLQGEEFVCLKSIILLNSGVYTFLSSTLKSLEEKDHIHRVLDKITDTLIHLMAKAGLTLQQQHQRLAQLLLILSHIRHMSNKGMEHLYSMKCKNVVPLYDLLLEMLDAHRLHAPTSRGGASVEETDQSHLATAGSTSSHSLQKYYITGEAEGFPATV
In short: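 Fluorescence microscopy with high-content image analysis measures ERE-driven GFP induction in HeLa cells at 8 h post-dose. Increases fitted against DMSO baseline.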

[6] = target: Estrogen receptor (Homo sapiens) (UniProt P03372); assay: OT_ERa_GFPERaERE_0120: Odyssey Thera (OT) 2-hour HeLa Transcription Induction Assay for Estrogen Receptor (AID 2283382)
In short: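 Fluorescence-microscopy images of the GFP-ERα/ERE reporter, scored by high-content image algorithms, give the readout. HeLa exposure lasted 2 h, and only signal increase over DMSO was fitted.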

[7] = target: Bile acid receptor (Homo sapiens) (UniProt Q96RI1); assay: OT_FXR_FXRSRC1_0480: Odyssey Thera (OT) 8-hour HEK293T Protein-Complementation Assay for Farnesoid X receptor/SRC-1 Co-activator (AID 2283383)
Bile acid receptor (Homo sapiens), sequence (Q96RI1 whole entry, looked up, the tested form may be a part): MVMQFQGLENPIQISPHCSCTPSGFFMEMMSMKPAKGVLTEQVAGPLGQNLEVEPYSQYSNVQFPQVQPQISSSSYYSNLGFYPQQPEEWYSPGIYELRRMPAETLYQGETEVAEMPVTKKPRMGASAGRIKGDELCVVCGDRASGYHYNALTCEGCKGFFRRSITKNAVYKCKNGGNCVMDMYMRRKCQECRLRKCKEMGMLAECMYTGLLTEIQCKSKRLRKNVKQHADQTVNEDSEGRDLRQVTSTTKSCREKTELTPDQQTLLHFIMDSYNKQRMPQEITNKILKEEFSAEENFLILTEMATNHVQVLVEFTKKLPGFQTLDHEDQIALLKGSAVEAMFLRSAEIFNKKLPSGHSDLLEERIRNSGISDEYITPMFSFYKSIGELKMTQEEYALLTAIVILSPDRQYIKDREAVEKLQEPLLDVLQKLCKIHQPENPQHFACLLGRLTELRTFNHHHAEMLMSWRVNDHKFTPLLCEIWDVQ
In short: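 Binding of FXR to coactivator SRC-1 was read as fluorescence from a reconstituted split reporter in HEK293T cells, 8 h after chemical addition. Only increases in signal versus DMSO were fit.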

[8] = target: Bile acid receptor (Homo sapiens) (UniProt Q96RI1); assay: OT_FXR_FXRSRC1_1440: Odyssey Thera (OT) 24-hour HEK293T Protein-Complementation Assay for Farnesoid X receptor/SRC-1 Co-activator (AID 2283384)
In short: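 Protein-fragment complementation: FXR and SRC-1 fused to reporter fragments that reassemble on interaction, read by fluorescence intensity. Human HEK293T cells measured 24 h post-dose; positive-direction fit versus DMSO.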

[9] = target: Agonist Androgen Response Element (ARE), AR (gene 367) (UniProt P10275); assay: OT_AR_ARELUC_AG_1440: Odyssey Thera (OT) 24-hour CHO-K1 Luciferase Assay for Agonist Androgen Response Element (ARE) (AID 2283379)
Agonist Androgen Response Element (ARE), AR (gene 367), sequence (P10275 whole entry, looked up): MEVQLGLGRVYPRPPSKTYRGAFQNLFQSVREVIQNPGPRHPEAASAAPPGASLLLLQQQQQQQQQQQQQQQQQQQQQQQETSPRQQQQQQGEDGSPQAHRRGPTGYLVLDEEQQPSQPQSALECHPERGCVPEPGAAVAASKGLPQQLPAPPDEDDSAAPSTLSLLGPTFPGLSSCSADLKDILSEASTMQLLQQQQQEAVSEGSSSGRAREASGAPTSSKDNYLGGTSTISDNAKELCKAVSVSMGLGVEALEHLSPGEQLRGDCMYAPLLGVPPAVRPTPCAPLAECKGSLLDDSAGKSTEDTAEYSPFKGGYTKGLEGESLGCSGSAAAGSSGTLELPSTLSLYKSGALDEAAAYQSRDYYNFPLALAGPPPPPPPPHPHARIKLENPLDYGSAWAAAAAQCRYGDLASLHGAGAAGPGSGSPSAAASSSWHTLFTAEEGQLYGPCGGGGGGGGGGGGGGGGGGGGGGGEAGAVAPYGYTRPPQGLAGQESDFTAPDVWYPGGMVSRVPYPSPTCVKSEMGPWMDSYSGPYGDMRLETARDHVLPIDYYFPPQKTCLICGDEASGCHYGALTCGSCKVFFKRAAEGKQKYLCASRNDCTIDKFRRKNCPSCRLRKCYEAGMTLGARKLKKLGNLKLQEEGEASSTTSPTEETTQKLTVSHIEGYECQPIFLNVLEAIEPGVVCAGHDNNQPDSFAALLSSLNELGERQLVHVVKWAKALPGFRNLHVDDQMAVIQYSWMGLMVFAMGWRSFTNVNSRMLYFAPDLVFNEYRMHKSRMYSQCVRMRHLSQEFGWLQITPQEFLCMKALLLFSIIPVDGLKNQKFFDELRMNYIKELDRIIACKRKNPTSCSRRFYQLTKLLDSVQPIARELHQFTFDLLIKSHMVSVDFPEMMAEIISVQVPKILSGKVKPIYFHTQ
In short: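 Readout: luciferase bioluminescence from CHO-K1 ARE-luc cells, measured 24 h post-dosing; agonism = increased mean luminescence vs DMSO controls, fitted in positive direction.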

Measured: AC50

CCOCCO
inactive: [1] | [2] | [3] | [4]

CC(=O)c1ccc2c(c1)[C@H](NC(=O)c1ccc(F)cc1)[C@@H](O)C(C)(C)O2
inactive: [4]

O=C1OC(=O)C2C3C=CC(C3)C12 (stereo not given)
inactive: [1] | [2] | [3] | [4]

CC1=CC(=O)CC(C)(C)C1
inactive: [2] | [3] | [4]

CCCCCCCCO
inactive: [1] | [5] | [6] | [3] | [4]

O=C1CCCCCN1
inactive: [1] | [7] | [8] | [4]

CCCCCCCCCCCCc1ccccc1
inactive: [4]

CC(O)CN(CCN(CC(C)O)CC(C)O)CC(C)O (stereo not given)
inactive: [1] | [8] | [2] | [3] | [4]

O=C(CCCCCCCCc1cccnc1)N1CCC(C=C(c2ccccc2)c2ccccc2)CC1
active: [1] 11.9 µM | [3] 12 µM
inactive: [9] | [2] | [4]

O=c1n(CC2CO2)c(=O)n(CC2CO2)c(=O)n1CC1CO1 (stereo not given)
inactive: [1] | [5] | [6] | [3] | [4]
active: [2] 50 µM and 34.7 µM

CCOCCOCCOCCO
inactive: [1] | [8] | [2] | [3] | [4]

Cc1ccc(S(=O)(=O)O)cc1C
inactive: [5] | [6] | [2] | [3] | [4]

C1=CCCC=CCCC=CCC1
inactive: [1] | [7] | [8] | [2] | [3] | [4]

CCCCC(CC)COC(=O)CCCCCCCCC(=O)OCC(CC)CCCC (stereo not given)
inactive: [5] | [6] | [7] | [8] | [2] | [3] | [4]

CC[C@H]1OC(=O)[C@H](C)[C@@H](O[C@H]2C[C@@](C)(OC)[C@@H](O)[C@H](C)O2)[C@H](C)[C@@H](O[C@@H]2O[C@H](C)C[C@H](N(C)C)[C@H]2O)[C@](C)(O)C[C@@H](C)C(=O)[C@H](C)[C@@H](O)[C@]1(C)O
inactive: [1] | [2] | [3] | [4]

CC(=O)OC[C@H]1O[C@@](COC(C)=O)(O[C@H]2O[C@H](COC(C)=O)[C@@H](OC(C)=O)[C@H](OC(C)=O)[C@H]2OC(C)=O)[C@@H](OC(C)=O)[C@@H]1OC(C)=O
inactive: [1] | [2] | [3]

Nc1nc2ncc(CNc3ccc(C(=O)N[C@@H](CCC(=O)O)C(=O)O)cc3)nc2c(=O)[nH]1
inactive: [9] | [1] | [2] | [3] | [4]

CCCCCCCCCCCCCCCO
inactive: [1] | [7] | [2] | [3] | [4]

COC(=O)CC(=O)OC
inactive: [1] | [5] | [6] | [2] | [3] | [4]

CC[C@H](C)C(=O)O[C@H]1C[C@@H](C)C=C2C=C[C@H](C)[C@H](CC[C@@H]3C[C@@H](O)CC(=O)O3)[C@H]21
active: [7] 32 µM | [8] 34.8 µM
inactive: [1] | [5] | [6] | [2] | [3] | [4]

CCOC(=O)CC(CC(=O)OCC)(OC(C)=O)C(=O)OCC
inactive: [1] | [7] | [8] | [2] | [3] | [4]

Cn1c(=O)c2c(ncn2C)n(C)c1=O
inactive: [2] | [3] | [4]

C1N2CN3CN1CN(C2)C3
inactive: [9] | [1] | [7] | [8] | [2] | [3] | [4]

Cc1ccc(O)cc1
inactive: [9] | [1] | [7] | [8] | [2] | [3] | [4]

On1ccccc1=S
inactive: [1] | [2] | [3] | [4]

CC(C)CCCCCCOC(=O)c1ccc(C(=O)OCCCCCCC(C)C)c(C(=O)OCCCCCCC(C)C)c1
inactive: [1] | [2] | [3] | [4]

C[C@](N)(Cc1ccc(O)c(O)c1)C(=O)O
inactive: [2] | [3] | [4]

CCNc1ccccc1
inactive: [9] | [1] | [7] | [8] | [2] | [3] | [4]

O=P(OC(CCl)CCl)(OC(CCl)CCl)OC(CCl)CCl
inactive: [1] | [5] | [6] | [2] | [3] | [4]

CC(C)=CCCC(C)=CC=O
inactive: [1] | [5] | [6] | [2] | [3] | [4]
